Active and inactive are the calls of the source. A call without a number means that no potency is given here. Calls follow the shape of the dose curve; as a rule, active = well fitted curve in the direction sought with a large enough effect in the repeat runs; inconclusive = weak or mixed curves; inactive = flat fitted curve, though single readings scatter.

The assay in a line: qHTS assay to test for compound auto fluorescence at 590 nm (red) in HEK293 cells (AID 720679). The conditions noted are these: red autofluorescence 540/590 nm; series mostly up to 91.3 µM. The text has this:
National Center for Advancing Translational Sciences [NCATS]
NIH Chemical Genomics Center [NCGC]
U.S. Environmental Protection Agency [EPA]
National Institutes of Environmental Health Sciences [NIEHS]
National Toxicology Program [NTP]
U.S. Food and Drug Administration [FDA]
Compound auto fluorescence often interferes with screening of the compound library against various biological targets and signaling pathways. Some of these compounds may have fluorophoric properties. Such properties may interfere with the assay outputs resulting in false positives and/or negatives. To decrease such complications and ensure the compound activities are relevant in terms of biological response, the Tox21 10K compound library was screened for auto fluorescence.
From the fluorophores used as reporter signals in our screening assays, the auto fluorescence equivalencies of compounds against three fluorophores have been evaluated: Triamterene, Fluorescein and Rose Bengal sodium for blue, green and red fluorescence, respectively. The fluorescence intensities were measured using Excitation/Emission wavelengths at 405/460nm, 485/535nm and 540/590nm for blue, green and red labels, respectively. This assay includes the red fluorescence data.
Tox21 Assay Protocol Summary:
2,000 HEK293 cells in 5 uL of culture medium containing 10% dialyzed FBS per well were dispensed into black wall/clear bottom 1536-well plates using a Multidrop Combi Dispenser (Thermo Scientific). The assay plates were incubated for 4-5 hr at 37C to allow cell attachment to the well bottom, followed by the transfer of 23 nL compound or DMSO vehicle by a pintool work station (Kalypsys, San Diego, CA). After the assay plates were incubated overnight at 37C and 5% CO2, fluorescence intensities in the assay plates were measured by an Envision (PerkinElmer, Shelton, CT) plate reader using three labels for measuring blue, green and red fluorescence at […] 460, 535 and 590nm respectively.
In general terms: Quantitative high-throughput screening tests each substance at several concentrations.
In the case of `CCCCC(CC)COC(=O)c1ccccc1C(=O)O` (stereo not given), the Potency entry was “inactive”.

As for `NNC(=O)c1cccc(C(=O)NN)c1`, the Potency entry was “inactive”.

Take `CCC1=C[C@@H]2CN(C1)Cc1c([nH]c3ccccc13)[C@@](C(=O)OC)(c1cc3c(cc1OC)N(C)[C@H]1[C@@](O)(C(=O)OC)[C@H](OC(C)=O)[C@]4(CC)C=CCN5CC[C@]31[C@@H]54)C2`: the Potency entry was “inactive”.

Consider `CCCCCCCCCCCCCCCS(=O)(=O)Oc1ccccc1`, for which the Potency entry is “inactive”.

`CCOC(=O)O[C@H](C)OC(=O)c1ccc2c(c1)cc(C(=O)NC1CCN(C(C)C)CC1)n2Cc1cc(-c2ccc(Cl)s2)on1`: the Potency entry was “inactive”.

`COCCCC/C(=N\OCCN)c1ccc(C(F)(F)F)cc1`: the Potency entry is “inactive”.

With `CCCCCCCC[P+](CCCCCCCC)(CCCCCCCC)CCCCCCCC`, the Potency entry was “inactive”.

Take `NNc1nc(-c2ccccc2)cs1`: the Potency result was “inactive”.

As to `Cc1cc(O)c(Cl)c(C)c1Cl`, the Potency entry is “inactive”.

Take `C[C@]12CCC(=O)C=C1CC[C@@H]1[C@@H]2[C@@H](O)C[C@@]2(C)[C@H]1CC[C@]2(O)C(=O)COC(=O)CCC(=O)O`: the Potency entry was “inactive”.

Turning to `CCCCCCCCCCn1cc[n+](CCCCCCCCCC)c1C`, the Potency result is “inactive”.

For the compound `O=C(Oc1cccc2cccnc12)c1ccccc1`, the Potency result is “inactive”.

Take `Cc1onc(-c2c(Cl)cccc2Cl)c1C(=O)N[C@@H]1C(=O)N2[C@@H]1SC(C)(C)[C@@H]2C(=O)O`: the Potency result is “inactive”.

Take `O=C(O)c1cc(O)c2c(c1)C(=O)c1cccc(O)c1C2=O`: the Potency entry was “inactive”.

For `CCN(CC)CCCC(C)Nc1c2ccc(Cl)cc2nc2ccc(OC)cc12` (stereo not given), the Potency result was “inactive”.

On to `CN(C)[C@@H]1C(=O)C(C(N)=O)=C(O)[C@@]2(O)C(=O)C3=C(O)c4c(O)ccc(Cl)c4[C@@H](O)[C@H]3C[C@@H]12`, for which the Potency entry is “inactive”.

For `CCCCCCCCOc1ccccc1C(=O)Nc1ccc(C(=O)OCC[N+](C)(CC)CC)cc1`, the Potency entry was “inactive”.

On to `Clc1ccc2nsnc2c1NC1=NCCN1`, for which the Potency entry is “inactive”.

For the compound `Cc1ccc(-n2nc(C(C)(C)C)cc2NC(=O)Nc2ccc(OCCN3CCOCC3)c3ccccc23)cc1`, the Potency result is “inactive”.

In the case of `Cc1cccc(S(=O)(=O)O)c1C`, the Potency entry is “inactive”.

As for `N=C1N=C(N)c2cc3ccccc3cc21`, the Potency result was “inactive”.

For `COc1ccc(-c2ccc3cc(C(=O)O)ccc3c2)cc1C12CC3CC(CC(C3)C1)C2`, the Potency result was “inactive”.

In the case of `Cc1cc(O)c(C(C)(C)C)cc1C(C)(C)C`, the Potency result is “inactive”.

In the case of `CCc1oc2ccccc2c1C(=O)c1cc(Br)c(O)c(Br)c1`, the Potency result was “inactive”.

Regarding `O=C(Nc1cccc(C(F)(F)F)c1)c1cc(Br)cc(Br)c1O`, the Potency entry is “inactive”.

Turning to `O=C(O)c1ccc(Cl)c(Cl)c1`, the Potency result was “inactive”.

In the case of `CCCCCCCCn1sc(Cl)c(Cl)c1=O`, the Potency result is “inactive”.

Take `CCCCC(CC)COP(=O)(O)OCC(CC)CCCC` (stereo not given): the Potency result is “inactive”.

As to `[O-][n+]1ccccc1SSc1cccc[n+]1[O-]`, the Potency result was “inactive”.

In the case of `CCCCCCCCCCCCCCCCCC[N+](C)(C)Cc1ccccc1`, the Potency entry was “inactive”.

In the case of `CC1(C)CCC(C)(C)c2cc(C(=O)Nc3ccc(C(=O)O)cc3)ccc21`, the Potency entry is “inactive”.

`CNC(=O)c1ccccc1`: the Potency result is “inactive”.

In the case of `CCc1cc(Cc2cc(CC)cc(C(C)(C)C)c2O)c(O)c(C(C)(C)C)c1`, the Potency entry is “inactive”.

As for `CCN(C(=O)N(CC)c1ccccc1)c1ccccc1`, the Potency result is “inactive”.

For `CCC(C)(C)C1CCCCC1OC(C)=O` (stereo not given), the Potency entry is “inactive”.

In the case of `CN(C)c1ccc(C2(c3ccc(N(C)C)cc3)OC(=O)c3cc(N(C)C)ccc32)cc1`, the Potency entry was “inactive”.

For the compound `OC1(c2ccc(Cl)c(C(F)(F)F)c2)CCN(CCCC(c2ccc(F)cc2)c2ccc(F)cc2)CC1`, the Potency entry is “inactive”.

`CO[Si](CCCNc1ccccc1)(OC)OC`: the Potency entry was “inactive”.

Turning to `CCCC1O[C@@H]2C[C@H]3[C@@H]4CCC5=CC(=O)C=C[C@]5(C)[C@H]4[C@@H](O)C[C@]3(C)[C@]2(C(=O)CO)O1` (stereo not given in full), the Potency result is “inactive”.

As for `CSc1ccc(/C=C2/C(C)=C(CC(=O)O)c3cc(F)ccc32)cc1`, the Potency result was “inactive”.

Values taken from PubChem BioAssay (Tox21).
